BoNT A protease: blocks Botulinum neurotoxin A light chain protease. 360,000 compounds, 0.17% hits. AID 588499. multiplex microsphere protease substrate cleavage, flow cytometry. inhibition, % at 10 µM
Anthrax LF prot: blocks Bacillus anthracis lethal factor protease; P15917; multiplex microsphere protease cleavage assay, LF; inhibition, % at 10 µM; 360,000 compounds, 0.12% hits; AID 588501
MazEF act: activators of E. coli MazEF toxin-antitoxin RNase; P0AE70; FAM/BHQ RNA-DNA oligo cleavage fluorescence, 5 h; activation, % at 20 µM; 350,000 compounds, 0.32% hits; in the data active means activation above about 50%
Target sequence (P0AE70 whole entry, looked up): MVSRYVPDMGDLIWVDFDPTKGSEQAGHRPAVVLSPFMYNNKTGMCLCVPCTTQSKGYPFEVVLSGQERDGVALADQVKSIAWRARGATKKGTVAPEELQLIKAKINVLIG
Autofluor counter: compound fluorescence in toxin protease inhibitor counterscreen; compound autofluorescence counterscreen, microsphere flow cytometry; active compounds read high; fluorescence intensity (concentration not given with the values); 360,000 compounds, 3.1% hits; in the data active means fluorescence intensity above about 16000; inconclusive means no clear call, values can overlap the other calls
BoNT-F LC inh: BoNT F light chain protease inhibition | AID 588497 | inhibition, % at 10 µM | 360,000 compounds, 0.22% hits | Multiplex microsphere protease cleavage assay, flow cytometry; in the data active means inhibition above about 35%, passing the limit was not always enough; inconclusive means no clear call, values can overlap the other calls
DUSP3 inh: DUSP3 (human) phosphatase inhibition; P51452; recombinant VHR phosphatase, pNPP absorbance; inhibition, % at 13.3 µM; 290,000 compounds, 0.52% hits; in the data active means inhibition above about 50%
Target sequence (P51452 whole entry, looked up): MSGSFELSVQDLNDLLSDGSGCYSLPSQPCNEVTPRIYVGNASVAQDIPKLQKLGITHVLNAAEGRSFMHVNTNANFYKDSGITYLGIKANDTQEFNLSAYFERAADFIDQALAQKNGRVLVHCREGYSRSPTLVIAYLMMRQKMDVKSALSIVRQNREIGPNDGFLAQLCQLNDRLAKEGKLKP
Numbers stand for hits; i = inactive; ? = inconclusive; nt = no result shown. The list is not random: actives were taken first. Their share in the collection is about 4.1%. Unless noted, no stated cut-off is given here; in the data, active means inhibition above about 30%; inconclusive means no clear call, values can overlap the other calls; inactive means below that.

SMILES | BoNT A protease | Anthrax LF prot | MazEF act | Autofluor counter | BoNT-F LC inh | DUSP3 inh
COc1ccc(C(CNC(=O)c2cccc(Br)c2)N2CCCC2)cc1 (stereo not drawn) | i | i | i | 28340 | i | i
Cc1ccc(N2CC(C(=O)Nc3ccccc3C(=O)NC3CCCCC3)CC2=O)cc1C (stereo not drawn) | ? | i | i | 22887 | i | nt
O=C(NNC(=S)Nc1ccccc1)c1ccco1 | ? | i | i | 22369 | i | i
NCCN=C1NS(=O)(=O)c2ccccc21 | i | i | i | i | i | i
Cc1ccc(NC(=O)c2sccc2SCc2cccc(C(F)(F)F)c2)cc1 | i | i | i | 22569 | i | i
COc1ccc([C@H]2CN(Cc3ccccc3)C(=O)[C@@H]2CC(=O)Nc2ccccc2)cc1 | i | i | i | i | i | nt
COc1ccc(C(=O)CCc2ccccc2)cc1 | i | i | i | i | i | i
Cc1ccccc1-c1nc(CS(=O)CC(=O)NCCN2CCN(Cc3ccccc3)CC2)c(C)o1 (stereo not drawn) | ? | i | i | 21943 | i | i
COc1ccccc1NCC(=O)NC(=O)NC1CCCCC1 | i | i | i | i | i | nt
CSc1ccc(-c2c(C#N)c(N)nc3c2CCCC3)cc1 | i | i | i | i | i | i
Cc1cc(Nc2ccccc2C(=O)O)nc2nc3ccccc3c(=O)n12 | i | i | i | 16916 | i | i
CC(=O)Nc1cc(NC(C)=O)cc(C(=O)OCC(=O)Nc2ccc(S(=O)(=O)NC3=NCCCCC3)cc2)c1 | i | i | i | i | i | i
COc1ccc(C(=O)Cn2cnc3ccccc3c2=O)cc1 | i | i | i | i | i | 55
O=C(O)CN1C(=O)CC(c2ccccc2)CC1=O | i | i | i | i | ? | i
Cc1cc(O)c(C=Nc2ccc(N3CCOCC3)cc2)c(C)c1Cl | i | i | 261 | i | i | i
Cc1ccc(NC(=O)C2CCCN2C(=O)Oc2ccccc2)cc1C (stereo not drawn) | i | i | i | 17854 | i | i
O=C(Nc1ccc(F)c(Cl)c1)Nc1ccc(Cl)cn1 | i | i | i | i | i | i
O=C(COc1ccccc1CNCc1ccccc1)Nc1ccccc1 | ? | i | i | 24425 | i | i
COc1ccc(N(C(=O)c2ccco2)S(=O)(=O)c2cc(Cl)c(Cl)cc2Cl)cc1 | i | i | i | 23813 | i | i
Cc1ccc(NC(=O)CC(O)(C(F)(F)F)C(F)(F)F)cc1 | ? | i | i | 22690 | i | i
COc1ccc2occ(C(=O)c3cccs3)c2c1 | i | i | i | 24929 | i | i
Cc1cccc(NC(=S)N(CCCN2CCOCC2)C(C)c2cc3ccccc3o2)c1C (stereo not drawn) | i | i | i | ? | i | i
COC(=O)COc1ccc(S(=O)(=O)N2CCCCCC2)cc1C | i | i | i | i | i | i
COc1cc(C(O)c2nc(-c3cccc(NC(C)=O)c3)cs2)ccc1F (stereo not drawn) | i | i | nt | i | i | nt
O=c1[nH]c(C(Cl)Cl)nc2sc3c(c12)CCN(Cc1ccccc1)C3 | i | i | i | i | i | i
SMILES | BoNT A protease | Anthrax LF prot | MazEF act | Autofluor counter | BoNT-F LC inh | DUSP3 inh
CCCCn1c(SCC(=O)OCC)nc2c(sc(=S)n2-c2ccccc2OC)c1=O | i | i | i | i | i | i
CCc1c(O)nc(SCC(=O)c2ccccc2)n(-c2ccccc2)c1=O | i | i | i | i | ? | i
FC(F)(F)c1nnc2sc(-c3cccs3)nn12 | i | i | i | i | i | i
O=C(CSc1nnc(Cn2c(=O)sc3ccccc32)n1CCc1ccccc1)N1CCOCC1 | i | i | i | 16901 | i | i
CC(=O)Nc1ccc(S(=O)(=O)NCCSCc2c(Cl)cccc2Cl)cc1 | i | i | i | 21984 | i | i
Cc1nnc(SCCn2c(N3CC(C)CC(C)C3)nc3c2c(=O)[nH]c(=O)n3C)s1 (stereo not drawn) | i | i | i | 23049 | i | i
COc1ccc([C@H]2CC(=O)C=C(c3cccc(F)c3OC)C2)cc1 | i | i | i | i | i | nt
Cc1c(Cl)cccc1NC(=O)CSc1nnc(CCNC(=O)OC(C)(C)C)o1 | i | i | i | 22523 | i | i
Cc1ccc(OCC(=O)N(Cc2ccc(N(C)C)cc2)C2CCS(=O)(=O)C2)cc1 (stereo not drawn) | i | i | i | i | i | i

Source: PubChem BioAssay (several laboratories)
